53 compounds from ChEMBL document CHEMBL4513216, “Probing the Open Global Health Chemical Diversity Library for Multistage-Active Starting Points for Next-Generation Antimalarials” (ACS Infect Dis, 2020) can be followed below.

The structures appear in SMILES notation. The campaign covered roughly 69,000 compounds. About 8,600 (12%) showed an effect of 50% or more. Shown is part of a subset that was picked to be rich in strong results.

In this experiment the test system is Plasmodium berghei. Put plainly: Screen against P. berghei liver stage (PbLuc), transformed with Luciferase, at 10uM. In kind it is functional, HepG2. The following applies: tested at 10 uM.
`CC(C)Nc1ncnc2c1CCN(Cc1nccn1C)CC2`: the INHIBITION is reported as 24.9%. To `COC(=O)C(NC(=O)C1CCCC1)c1cc(F)ccc1F` (stereo not drawn) belongs 29.4%; to `CCN(C1CCN(Cc2ncc(C(C)(C)C)o2)CC1)S(C)(=O)=O`, 50.8%; to `O=C(NCCC1CC1)NCc1cccc(-n2ccnc2)c1`, 21.6%.

With `Cc1ccc(CN2CCO[C@H]3[C@@H](OCc4cccnc4)CC[C@@H]32)o1`, the INHIBITION was 15.6%. To `Cc1cc(N(C)C)nc(N(C)Cc2csc(C)n2)n1` belongs -3.35%. `CC(C)(C)c1ncc(C(=O)NCCSc2ccccn2)c(O)n1`: the INHIBITION is recorded as 69.1%. Consider `CC(C)(C)c1c[nH]c([C@@H]2COCCN2C2CCC2)n1`, for which the INHIBITION is 23%. `Cc1csc(C2CCCCN2C(=O)c2cn[nH]c2C)n1` (stereo not drawn): the INHIBITION is listed as 11.6%. Regarding `Cc1ccnc(NC(=O)c2cnc(C3CCCNC3)cn2)c1` (stereo not drawn), the INHIBITION was found to be 37.35%. Consider `O=C(NC1CCN(c2cccc(OC(F)(F)F)c2)C1=O)C1CC1` (stereo not drawn), for which the INHIBITION was 61.1%. Regarding `COCc1ncc(CN(CCN(C)C)Cc2ccc(C)s2)cn1`, the INHIBITION is listed as 38.7%. Regarding `O=C(C1CC1)N1CCC2(CC1)CNCCO2`, the INHIBITION was found to be 51.2%.

As to `Cc1cnc(CN(C)C2CCCN(c3cccnn3)C2)cn1` (stereo not drawn), the INHIBITION is 3.19%. To `CC(=O)N1[C@H](CN(C)C)C[C@@H]2CN(C(=O)c3cnc(C)cn3)CC[C@@H]21` belongs -50.4%. Turning to `O=C(Nc1cccc(F)c1)C1CCCN1c1nccs1` (stereo not drawn), the INHIBITION was 7.75%. Take `CS(=O)(=O)N[C@@H]1CN(C(=O)c2ccccn2)C[C@@H]2CCCO[C@@H]21`: the INHIBITION is on record as 34.6%. To `CNc1nc2cn(-c3cccc(OC)c3)c(=O)c-2c[nH]1` belongs -98.45%. With `CCN(C(=O)Nc1nccs1)C(C)c1cccc(O)c1` (stereo not drawn), the INHIBITION stood at 71.3%. To `O=C(CC1[C@H]2CN(C(=O)c3cccnc3)C[C@@H]12)Nc1cccnc1` (stereo partly drawn) belongs 34.6%.

With `Cc1ccsc1-c1nccn1C1CC(=O)N(C(C)C)C1` (stereo not drawn), the INHIBITION was 35.8%. To `Cc1nc2cc(NC(=O)Cn3ncc(N4CCCC4)cc3=O)ccc2s1` belongs 41.2%; to `O=C(c1cncs1)N1CCOC(c2cc(CCO)[nH]n2)C1` (stereo not drawn), -4.5%; to `COCC(=O)N1CCC(c2cccc(Cc3ccc(F)cc3)n2)CC1`, 54%. As to `CN(C)S(=O)(=O)NCc1cccnc1Oc1ccccc1F`, the INHIBITION is given as 5.46%. Turning to `COCCCN1CC2(CCCCN2C(=O)c2ccsc2)CC1=O` (stereo not drawn), the INHIBITION came to 20.7%. The same measure for `CC1CN(C)c2ccccc2N(C(=O)c2ccc(=O)n(C)c2)C1` (stereo not drawn): 31.8%; for `O=C(c1ccccn1)N1CCC2(CC1)CN(c1cncnc1)C(=O)CO2`: 40.4%. The same measure for `CS(=O)(=O)N1CC[C@]2(O)CCN(c3cc(C#N)ccn3)C[C@@H]2C1`: 52.2%.

In the case of `CCNc1ncc(C(=O)NCCc2ccc(C)c(C)c2)cn1`, the INHIBITION is listed as -4.21%. To `CCc1noc(CN(CC)Cc2cc3ccc(F)cc3[nH]c2=O)n1` belongs -52.7%; to `O=C1NCC2(CCCN(Cc3ccc(Cl)s3)C2)Oc2ccccc21` (stereo not drawn), 43.7%; to `CCCc1nc(N(C)CCN2CCCCCC2)c2cnn(C)c2n1`, 53%. To `CC(C)c1noc(CCCC(=O)N2CCN(Cc3ccsc3)CC2)n1` belongs 21.5%. The same measure for `Cc1ccc(-c2ccccc2CC2(C(=O)NC(C)C)CCCNC2)cc1` (stereo not drawn): 42.1%.

As to `NC(=O)c1cnc2n1CCN(C(=O)c1ccc(-c3cc[nH]n3)cc1)C2`, the INHIBITION was 11.7%. To `O=C([C@H]1CCCO1)N1CCC2(CC1)C(=O)N(CC1CC1)c1ccccc12` belongs 17.4%; to `FC1(F)CCN(Cc2cccnc2)CC12CCN(c1ccccc1)C2` (stereo not drawn), 92.8%; to `O=C(c1cccnc1O)N1CCOC(Cc2cccc(C(F)(F)F)c2)C1` (stereo not drawn), 31.7%. The same measure for `CCC(=O)Nc1cccc(OCC(=O)N2CC=CC2C(C)C)c1` (stereo not drawn): -16.6%; for `C[S+]([O-])c1ccc(CNc2ccc(F)cc2OC(F)F)cc1` (stereo not drawn): 38.5%. Consider `Cc1ccc(-c2nc(CC(=O)NCC3CCCOC3)cs2)o1` (stereo not drawn), for which the INHIBITION was determined as 44.3%.

As to `O=C(NCCCn1cncn1)c1ccc(-c2ccco2)[nH]c1=O`, the INHIBITION amounted to 56.3%.

Regarding `O=C1CC[C@H]2[C@H](CCN2C(=O)N2CCCC2)N1Cc1ccncc1`, the INHIBITION is given as 41.2%.

`Cc1ccc2c(c1)CN(C(=O)C1CCCCC1)C(CN(C)C)CO2` (stereo not drawn): the INHIBITION stood at 60.3%. The same measure for `Cc1ccc(CN(C)C(=O)CN2CCCC2c2cnn(C)c2)cc1` (stereo not drawn): -1.79%. `CNC(=O)Cn1cc(Nc2cccc(F)c2C#N)cn1`: the INHIBITION is -0.514%. For the compound `Cc1ncc2c(n1)CN(C(C(N)=O)c1ccccc1)CC2` (stereo not drawn), the INHIBITION is -40.4%. On to `Cc1ccccc1-c1noc(CN2CCC(c3ccn[nH]3)CC2)n1`, for which the INHIBITION was -7.46%.

Turning to `Fc1cccc(CN2CCOC3(COCCN(CC4CC4)C3)C2)c1` (stereo not drawn), the INHIBITION was determined as 81%. With `O=C(c1ccoc1)N1CCC(O)(C(F)(F)F)CC1`, the INHIBITION is reported as 30%. The same measure for `CCSc1nsc(NC(=O)COc2ccc3c(c2)OCO3)n1`: 49.4%. To `Cc1cc(C)n(CC(C)NCc2cnc3c(C)cccn23)n1` (stereo not drawn) belongs 60.4%.
